LDHA block = inhibitors of human lactate dehydrogenase A | P00338 | purified LDHA, NADH/diaphorase-resazurin fluorescence; active compounds read low | activity change, % (values are at about 110 or 230 µM) | 480,000 tested, 0.15% active | AID 1347041; in the data active = activity change below about -30%; inconclusive = mostly about -25% to -30%;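 note: plate controls were DMSO wells for no effect and wells without enzyme for full effect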
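Human LDH5 (2 nM) was incubated with 0.06 mM NADH and 0.2 mM pyruvate for 5 min at room temperature in Tris pH 7.4. Remaining NADH was coupled through diaphorase/resazurin, and resorufin fluorescence was read at 0 and 20 min.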
Nrf2 activator = activates Nrf2 signaling; AREc32 ARE-luciferase reporter (MCF7-derived line), luminescence, 24 h; Potency, µM (top dose mostly 46.1 µM), for the others: top-dose activation, hits mostly activators; 410,000 tested, 0.31% active; AID 624171; note: potency is the fitted concentration of half-maximal effect; % of control where 0% means no effect; nearly all actives have a fitted effect of over 65% in size
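AREc32 cells carrying an ARE-driven firefly luciferase reporter were seeded at 1000 cells/well in OPTI-MEM with 5% FBS, then exposed to compound for 24 hr at 37 deg C. Luminescence was read with Steady-Glo after 30 min at RT.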
Nrf2 block = Nrf2 pathway inhibition; 360,000 tested, 2.1% active; A549 ARE-Fluc reporter, luciferase luminescence, 18-24 h; Potency, µM (doses to about 46 µM), without a hit: at the highest dose activity change, negative = inhibition, actives largely listed as inhibitors; note: potency is the fitted concentration of half-maximal effect; % is set by controls: 0 for no effect and ±100 for the full control effect; nearly all actives have a fitted effect of over 60% in size
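Reporter: ARE-Fluc in A549. Exposure: 18-24 h, 37 °C, 5% CO2, 5% FBS OPTI-MEM. Readouts: fluorescent cytotoxicity (CellTiter-Fluor), then luminescent Nrf2 signal after BugLite.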
ALOX12 inh = ALOX12 (human) lipoxygenase inhibition. 580,000 tested, 1.1% active. AID 1671190. purified 12hLO, xylenol orange hydroperoxide absorbance. Potency, µM (top dose mostly 108 µM), for inactives: at the top dose activity change, negative = inhibition, most hits filed as inhibitors; note: potency is the fitted concentration of half-maximal effect; % is set by controls: 0 for no effect and ±100 for the full control effect
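Hydroperoxide product was detected by ferrous iron/xylenol orange as the 573 to 405 nm absorbance ratio. Arachidonic acid at 40 uM (final) was turned over for 30 min at room temperature by 150 nM human 12hLO, pH 7.0 Hepes buffer, after 15 min compound preincubation.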
A549 viability = kills or reduces viability of A549 cells in Nrf2 counter-screen. A549 ARE-Fluc cells, CellTiter-Fluor viability, 18-24 h. Potency, µM (titrated, usually from 46 µM), inactives show at the top dose activity change, negative = cytotoxicity, most hits filed as inhibitors. 390,000 tested, 0.16% active; note: potency is the fitted concentration of half-maximal effect; % is set by controls: 0 for no effect and ±100 for the full control effect
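Cytotoxicity counterscreen: CellTiter-Fluor fluorescence was measured in A549 ARE_Fluc cells after 18-24 h of compound exposure in a concentration series. The subsequent BugLite luminescent read reports ARE-luciferase activity.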
IDH1 R132H inh = blocks human mutant IDH1 R132H enzyme. O75874. IDH1-R132H enzyme, NADPH consumption, diaphorase/resazurin fluorescence. Potency, µM (doses to about 76.6 µM), for inactives: at the highest dose activity change, negative = inhibition, hits mostly inhibitors. 390,000 tested, 0.093% active. AID 602179; note: potency is the fitted concentration of half-maximal effect; % is set by controls: 0 for no effect and ±100 for the full control effect; nearly all actives have a fitted effect of over 65% in size
Target sequence (O75874 whole entry R132H, stated change not applied): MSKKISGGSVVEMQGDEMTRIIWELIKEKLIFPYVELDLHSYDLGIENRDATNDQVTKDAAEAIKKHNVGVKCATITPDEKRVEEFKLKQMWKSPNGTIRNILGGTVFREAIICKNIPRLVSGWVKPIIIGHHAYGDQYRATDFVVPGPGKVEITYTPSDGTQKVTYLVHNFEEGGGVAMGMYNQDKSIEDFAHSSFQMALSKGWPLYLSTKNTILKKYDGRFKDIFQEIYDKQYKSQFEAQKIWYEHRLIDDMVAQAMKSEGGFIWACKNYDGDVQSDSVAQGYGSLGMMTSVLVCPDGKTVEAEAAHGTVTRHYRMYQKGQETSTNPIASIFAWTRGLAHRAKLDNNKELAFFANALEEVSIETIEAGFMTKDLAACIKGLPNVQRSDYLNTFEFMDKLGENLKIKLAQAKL
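IDH1-R132H (0.5 ug/mL) preincubated 30 min with compound, then NADPH (0.016 mM) and alpha-KG (2 mM) added; 80 min at RT, pH 7.5. Remaining NADPH coupled via diaphorase/resazurin to fluorescence (540/590 nm); concentration-response curves normalized to no-enzyme control.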
* marks the source's active call; other numbers are inactive results; ? = inconclusive; · = not tested or not shown; ! = not confirmed by another sample; [ ] = remark or other dose. The list is not random: actives were taken first. Their share in the collection is about 2.7%. Unless noted, calls come from the whole dose curve; as a rule, active = well fitted curve in the direction sought with a large enough effect; inconclusive = small, poorly fitted or top-dose-only effect, or another doubt; inactive = no such curve, though single readings can be large; an effect the other way counts as inactive or inconclusive.

SMILES | LDHA block | Nrf2 activator | Nrf2 block | ALOX12 inh | A549 viability | IDH1 R132H inh
Cc1ccc(CN2CCN(C(=O)c3cccc4ccccc34)CC2)cc1 | -11.2 | 2.2% | ? | 1.26µM* | -7.0% | 5.2%
CC(=O)NC1(C)CCCN(Cc2cccc(-c3ccc4c(ccn4C)c3)c2)C1 (stereo not drawn) | · | · | · | 35.5µM* | · | ·
COc1nnc(-c2ccc(C)c(S(N)(=O)=O)c2)c2ccccc12 | -1.2 | 3.1% | -9.4% | -25.6% | -4.6% | -2.9%
CCOCc1cc(CN2CCN(c3cccc(C(F)(F)F)c3)CC2)c(O)c2ncccc12 | 6.5 | -0.5% | ? | 0.5% | -2.0% | -16.9%
O=C(Cc1cccc2ccccc12)Nc1cc(Cl)ccc1C(=O)O | -10.4 | -0.2% | -14.2% | 17.8µM*! | -0.9% | 6.4%
O=c1[nH]c(CSc2nc3ccccc3[nH]2)nc2c1cnn2-c1ccccc1 | -3.1 | -0.2% | 14.6µM* | 10.0% | -23.7% | 2.9%
C=CCn1c(N)c(C(=O)NCc2ccccc2)c2nc3ccccc3nc21 | 24.2 | · | · | -1.1% | · | ·
O=C(CSc1nnc(SCc2ccccc2)s1)N/N=C/C=C\c1ccco1 | 1.4 | 22.5% | 3.6% | 17.8µM* | -1.9% | 6.7%
Cc1noc(C)c1-c1nccc(NCCN2CCOCC2)n1 | · | · | · | 31.6µM* | · | ·
CN(C)c1ccc(/C=N/NC(=S)NCc2ccccc2)cc1 | 2.0 | 3.7% | 0.2% | ? | 4.0% | 1.3%
COc1ccc(CN(CCC(c2ccccc2)c2ccco2)C(=O)c2ccco2)cc1 (stereo not drawn) | 0.6 | 3.6% | ? | 50.1µM* | -0.6% | -1.4%
O=C(c1ccc(N2CCCC2=O)cc1)N1CCN(c2ccc(Cl)cc2)CC1 | -0.2 | 0.0% | 18.4µM* | 222.9% | -8.7% | 12.6%
COc1ccc(OCC(=O)N2CCC(c3nc4ccccc4o3)CC2)cc1 | 8.5 | · | · | -10.1% | · | ·
COc1ccc(-c2nnc(SC)o2)c(OC)c1 | -5.8 | 7.9% | ? | -0.6% | 0.1% | 4.3%
C[C@H](NC(=O)c1[nH]cnc1C(=O)Nc1ccc(Cl)cc1)c1ccccc1 | -5.4 | 0.4% | 18.4µM* | 44.7µM* | -10.4% | -3.9%
CCCCOC(=O)COc1ccc2c(=O)c(-c3ccccc3OC)coc2c1 | -22.8 | · | · | ? | · | ·
Cc1ccc(NC(=O)c2ccccc2F)cc1S(=O)(=O)N1CCCCCC1 | -5.4 | 5.8% | 16.4µM* | -1.4% | -10.8% | -3.5%
CC1=NS(=O)(=O)NC(C)=C1CCC(=O)Nc1ccc(C(C)(C)C)cc1 | 1.6 | · | · | ? | · | ·
COc1ccc(S(=O)(=O)Oc2ccc3c(c2)O/C(=C\c2ccc(C(C)(C)C)cc2)C3=O)cc1 | 12.9 | · | · | -28.9% | · | ·
COc1ccc(NC(=O)CN2CCCCC2)cc1S(=O)(=O)N1CCCCC1 | -18.4 | -0.3% | -5.3% | 2.51µM* | -6.6% | 0.0%
CC(C)CC(=O)NN(C)c1nc(-c2ccccc2)nnc1C(F)(F)F | -5.8 | 0.2% | -18.6% | -6.4% | 2.7% | -2.1%
CS(=O)(=O)Nc1cc(NC(=O)c2ccccc2SCC2CCCO2)ccc1F (stereo not drawn) | -4.3 | · | · | -9.4% | · | ·
Cc1ccc(C2=NC3(CCN(C(=O)COc4cccc(C)c4)CC3)ON2)cc1 | · | · | · | 89.1µM* | · | ·
O=S(=O)(c1ccc2nc(Nc3ccc(F)cc3)ccc2c1)N1CCCC1 | -1.5 | 2.7% | -5.1% | -5.9% | 3.9% | 17.9%
O=C(Cc1cccc2ccccc12)NC(=S)Nc1cccc(C(=O)O)c1 | -10.4 | 0.0% | -6.9% | 35.5µM* | 1.5% | -1.5%
FC(F)Sc1ccc(N=C2NN=C(c3ccc4c(c3)OCCO4)CS2)cc1 | 0.0 | 9.1% | 16.4µM* | ? | 16.4µM* | ?
COC(=O)C(NC(=O)c1ccc(Cl)cc1)(Nc1nc(C2CC2)cs1)C(F)(F)F (stereo not drawn) | -1.5 | · | · | ? | · | ·
CCOc1ccc(C(=O)c2sc(Nc3c(C)cccc3C)nc2N)cc1 | -2.7 | · | · | ? | · | ·

Source: PubChem
